Test results published in PubChem BioAssay AID1159580 (chemical genetic matrix, 2015).
“And” between values parts separate entries of the source, which are not always exact repeats. Equal entries are not always repeated. Screen size: about 5,500 compounds; about 2,000 (36%) were called active. About 18% were inconclusive and are not listed. No stated cut-off is given here; in the data, active means normalized growth mostly below about 0.91 (no sharp cut-off); inconclusive means no clear call, values can overlap the other calls; inactive means mostly above about 0.92. This is one part of the list.

Test: chemical genetic growth profiling, strain panel (AID 1159580);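 further: tested at 20 µM; growth read once vehicle control cultures reached saturation at 30 °C; 1 = growth at the plate median or of vehicle wells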
Settings: S. cerevisiae deletion strains, growth OD

Measured: normalized growth

C=C1[C@H]2CC[C@@]3(C)[C@H](c4ccoc4)OC(=O)C[C@]13O[C@H]1C[C@H](O)C(C)(C)[C@H](CC(=O)OC)[C@]12C
inactive: locus YAL021C, strain ccr4, stronger effect = lower value 0.998 | locus YAL026C, strain drs2, stronger effect = lower value 1.05 | locus YAL030W, strain snc1, stronger effect = lower value 1.02 | locus YBL061C, strain skt5, stronger effect = lower value 1.02 | locus YBR009C, strain hhf1, stronger effect = lower value 1.01 | locus YBR021W, strain FUR4, stronger effect = lower value 0.985 | locus YBR023C, strain chs3, stronger effect = lower value 1.01 | locus YBR171W, strain sec66, stronger effect = lower value 1.02 | locus YBR229C, strain ROT2, stronger effect = lower value 0.999 | locus YBR231C, strain swc5, stronger effect = lower value 1.04 | locus YBR279W, strain paf1, stronger effect = lower value 1.02 | locus YCL011C, strain gbp2, stronger effect = lower value 1.01 | locus YCL016C, strain dcc1, stronger effect = lower value 1 | locus YCL029C, strain bik1, stronger effect = lower value 1.01 | locus YCL061C, strain MRC1, stronger effect = lower value 1.03 | locus YCL069W, strain vba3, stronger effect = lower value 1.02 | locus YCR088W, strain abp1, stronger effect = lower value 1.02 | locus YDL005C, strain med2, stronger effect = lower value 1.02 | locus YDL035C, strain GPR1, stronger effect = lower value 1 | locus YDL040C, strain nat1, stronger effect = lower value 1.02 | locus YDL074C, strain BRE1, stronger effect = lower value 0.99 | locus YDL101C, strain DUN1, stronger effect = lower value 1 | locus YDL134C, strain PPH21, stronger effect = lower value 1 | locus YDL185W, strain tfp1, stronger effect = lower value 1.03 | locus YDL192W, strain arf1, stronger effect = lower value 1.02 | locus YDR001C, strain nth1, stronger effect = lower value 1.02 | locus YDR069C, strain doa4, stronger effect = lower value 1.03 | locus YDR101C, strain arx1, stronger effect = lower value 1.01 | locus YDR137W, strain rgp1, stronger effect = lower value 0.975 | locus YDR159W, strain sac3, stronger effect = lower value 1.04 | locus YDR162C, strain NBP2, stronger effect = lower value 1.01 | locus YDR195W, strain ref2 1.03 | locus YDR297W, strain sur2, stronger effect = lower value 1.03 | locus YDR318W, strain mcm21, stronger effect = lower value 1.02 | locus YDR334W, strain swr1, stronger effect = lower value 1.02 | locus YDR335W, strain msn5, stronger effect = lower value 1.02 | locus YDR388W, stronger effect = lower value 1.02 | locus YDR392W, strain spt3, stronger effect = lower value 0.927 | locus YDR502C, strain sam2, stronger effect = lower value 1.02 | locus YEL003W, strain gim4, stronger effect = lower value 1.03 | locus YEL037C, strain rad23, stronger effect = lower value 1.01 | locus YEL061C, strain CIN8 (second series), stronger effect = lower value 1.02 | locus YEL061C, strain CIN8, stronger effect = lower value 0.998 | locus YER015W, strain faa2, stronger effect = lower value 1.03 | locus YER016W, strain bim1, stronger effect = lower value 1.02 | locus YER110C, stronger effect = lower value 1.02 | locus YER111C, strain swi4, stronger effect = lower value 1.03 | locus YER155C, strain BEM2 (second series), stronger effect = lower value 1.04 | locus YER155C, strain BEM2, stronger effect = lower value 1 | locus YER167W, strain BCK2, stronger effect = lower value 1 | locus YFR010W, strain ubp6, stronger effect = lower value 1.04 | locus YGL078C, strain dbp3, stronger effect = lower value 1.02 | locus YGL086W, strain mad1, stronger effect = lower value 1 | locus YGL167C, strain pmr1, stronger effect = lower value 1.02 | locus YGL173C, strain kem1, stronger effect = lower value 1.04 | locus YGL227W, strain vid30, stronger effect = lower value 1.03 | locus YGL240W, strain doc1, stronger effect = lower value 1.02 | locus YGL248W, strain PDE1, stronger effect = lower value 0.999 | locus YGL253W, strain hxk2, stronger effect = lower value 1.03 | locus YGR078C, strain PAC10, stronger effect = lower value 0.999 | locus YGR135W, strain pre9, stronger effect = lower value 1.02 | locus YGR252W, strain gcn5, stronger effect = lower value 1.02 | locus YHR013C, strain ard1, stronger effect = lower value 1 | locus YHR027C, strain rpn1, stronger effect = lower value 1.02 | locus YHR030C, strain SLT2, stronger effect = lower value 0.986 | locus YHR079C, strain IRE1 (second series), stronger effect = lower value 1.02 | locus YHR079C, strain IRE1, stronger effect = lower value 0.977 | locus YHR094C, strain hxt1, stronger effect = lower value 1.02 | locus YHR129C, strain ARP1, stronger effect = lower value 1.01 | locus YHR142W, strain chs7, stronger effect = lower value 1.01 | locus YHR200W, strain rpn10, stronger effect = lower value 1 | locus YIL066C, strain RNR3, stronger effect = lower value 1.01 | locus YIL073C, strain SPO22, stronger effect = lower value 1.07 | locus YIL125W, strain kgd1, stronger effect = lower value 1.01 | locus YIR030C, strain dcg1, stronger effect = lower value 1.02 | locus YJL092W, strain hpr5, stronger effect = lower value 1.03 | locus YJL095W, strain BCK1 (second series), stronger effect = lower value 1.02 | locus YJL095W, strain BCK1, stronger effect = lower value 1 and 0.979 | locus YJL115W, strain asf1, stronger effect = lower value 1.02 | locus YJL129C, strain trk1, stronger effect = lower value 1.02 | locus YJL134W, strain LCB3, stronger effect = lower value 1.01 | locus YJL154C, strain vps35, stronger effect = lower value 1.02 | locus YJL164C, strain tpk1, stronger effect = lower value 1 | locus YJL166W, strain qcr8, stronger effect = lower value 1.03 | locus YJL168C, strain set2, stronger effect = lower value 1.02 | locus YJL187C, strain SWE1 (second series), stronger effect = lower value 1 | locus YJR043C, strain POL32, stronger effect = lower value 0.991
